{"source": "PubChem BioAssay AID1159580", "about": "(chemical genetic matrix, 2015)", "experiment": "chemical genetic growth profiling, strain panel (AID 1159580);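 also: tested at 20 µM; growth read once vehicle control cultures reached saturation at 30 °C; 1 = growth at the plate median or of vehicle wells; lower values mean less growth of the strain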", "settings": "growth OD", "note": "In all, about 5,500 compounds went through this assay and about 2,000 (36%) were called active. About 18% were inconclusive and are not listed. The list shows a part of the results. Values without a mark were called inactive. Rule as the data show it: active = normalized growth mostly below about 0.91 (no sharp cut-off); inconclusive = no clear call, values can overlap the other calls; inactive = mostly above about 0.92."}
{"smiles": "COC(=O)[C@]1(C)CC[C@]2(C)CC[C@]3(C)C4=CC=C5C(=CC(=O)C(O)=C5C)[C@]4(C)CC[C@@]3(C)[C@@H]2C1", "values": [{"measurement": "normalized growth", "setting": "S. cerevisiae deletion strains, locus YJR043C, strain POL32, active compounds read low", "value": "0.646 (active)"}, {"measurement": "normalized growth", "setting": "S. cerevisiae deletion strains, locus YJR075W, strain HOC1, active compounds read low", "value": "0.794 (active)"}, {"measurement": "normalized growth", "setting": "S. cerevisiae deletion strains, locus YKL009W, strain mrt4, active compounds read low", "value": 1.06}, {"measurement": "normalized growth", "setting": "S. cerevisiae deletion strains, locus YKL068W, active compounds read low", "value": 0.961}, {"measurement": "normalized growth", "setting": "S. cerevisiae deletion strains, locus YKL085W, strain MDH1 (second series), active compounds read low", "value": 1.01}, {"measurement": "normalized growth", "setting": "S. cerevisiae deletion strains, locus YKL085W, strain MDH1, active compounds read low", "value": 1.01}, {"measurement": "normalized growth", "setting": "S. cerevisiae deletion strains, locus YKL160W, strain elf1, active compounds read low", "value": "0.702 (active)"}, {"measurement": "normalized growth", "setting": "S. cerevisiae deletion strains, locus YKL190W, strain CNB1, active compounds read low", "value": "0.712 (active)"}, {"measurement": "normalized growth", "setting": "S. cerevisiae deletion strains, locus YKR001C, strain vps1, active compounds read low", "value": "0.793 (active)"}, {"measurement": "normalized growth", "setting": "S. cerevisiae deletion strains, locus YKR026C, strain gcn3, active compounds read low", "value": 0.941}, {"measurement": "normalized growth", "setting": "S. cerevisiae deletion strains, locus YKR091W, strain srl3, active compounds read low", "value": 0.995}, {"measurement": "normalized growth", "setting": "S. cerevisiae deletion strains, locus YLL001W, strain dnm1, active compounds read low", "value": "0.729 (active)"}, {"measurement": "normalized growth", "setting": "S. cerevisiae deletion strains, locus YLL026W, active compounds read low", "value": "0.887 (active)"}, {"measurement": "normalized growth", "setting": "S. cerevisiae deletion strains, locus YLL041C, strain sdh2, active compounds read low", "value": 0.929}, {"measurement": "normalized growth", "setting": "S. cerevisiae deletion strains, locus YLR027C, strain aat2, active compounds read low", "value": "0.719 (active)"}, {"measurement": "normalized growth", "setting": "S. cerevisiae deletion strains, locus YLR039C, strain RIC1, active compounds read low", "value": "0.406 (active)"}, {"measurement": "normalized growth", "setting": "S. cerevisiae deletion strains, locus YLR058C, strain SHM2, active compounds read low", "value": "0.615 (active)"}, {"measurement": "normalized growth", "setting": "S. cerevisiae deletion strains, locus YLR102C, strain apc9, active compounds read low", "value": 0.983}, {"measurement": "normalized growth", "setting": "S. cerevisiae deletion strains, locus YLR221C, strain rsa3, active compounds read low", "value": "0.752 (active)"}, {"measurement": "normalized growth", "setting": "S. cerevisiae deletion strains, locus YLR258W, strain gsy2, active compounds read low", "value": "0.802 (active)"}, {"measurement": "normalized growth", "setting": "S. cerevisiae deletion strains, locus YLR262C, strain YPT6 (second series), active compounds read low", "value": "0.394 (active)"}, {"measurement": "normalized growth", "setting": "S. cerevisiae deletion strains, locus YLR262C, strain YPT6, active compounds read low", "value": "0.45 (active)"}, {"measurement": "normalized growth", "setting": "S. cerevisiae deletion strains, locus YLR268W, strain sec22, active compounds read low", "value": "0.832 (active)"}, {"measurement": "normalized growth", "setting": "S. cerevisiae deletion strains, locus YLR320W, strain mms22, active compounds read low", "value": "0.495 (active)"}, {"measurement": "normalized growth", "setting": "S. cerevisiae deletion strains, locus YLR330W, strain CHS5, active compounds read low", "value": "0.64 (active)"}, {"measurement": "normalized growth", "setting": "S. cerevisiae deletion strains, locus YLR342W, strain FKS1 (second series), active compounds read low", "value": "0.71 (active)"}, {"measurement": "normalized growth", "setting": "S. cerevisiae deletion strains, locus YLR342W, strain FKS1, active compounds read low", "value": "0.59 (active)"}, {"measurement": "normalized growth", "setting": "S. cerevisiae deletion strains, locus YLR357W, strain rsc2, active compounds read low", "value": "0.824 (active)"}, {"measurement": "normalized growth", "setting": "S. cerevisiae deletion strains, locus YLR370C, strain arc18, active compounds read low", "value": "0.797 (active)"}, {"measurement": "normalized growth", "setting": "S. cerevisiae deletion strains, locus YLR371W, strain rom2, active compounds read low", "value": 0.948}, {"measurement": "normalized growth", "setting": "S. cerevisiae deletion strains, locus YLR384C, strain iki3, active compounds read low", "value": 0.96}, {"measurement": "normalized growth", "setting": "S. cerevisiae deletion strains, locus YLR418C, strain cdc73, active compounds read low", "value": "0.383 (active)"}, {"measurement": "normalized growth", "setting": "S. cerevisiae deletion strains, locus YML016C, strain PPZ1, active compounds read low", "value": "0.781 (active)"}, {"measurement": "normalized growth", "setting": "S. cerevisiae deletion strains, locus YML032C, strain rad52, active compounds read low", "value": "0.873 (active)"}, {"measurement": "normalized growth", "setting": "S. cerevisiae deletion strains, locus YML120C, strain ndi1, active compounds read low", "value": "0.819 (active)"}, {"measurement": "normalized growth", "setting": "S. cerevisiae deletion strains, locus YML124C, strain tub3, active compounds read low", "value": 0.956}, {"measurement": "normalized growth", "setting": "S. cerevisiae deletion strains, locus YMR058W, strain fet3, active compounds read low", "value": "0.115 (active)"}, {"measurement": "normalized growth", "setting": "S. cerevisiae deletion strains, locus YMR078C, strain ctf18, active compounds read low", "value": 0.934}, {"measurement": "normalized growth", "setting": "S. cerevisiae deletion strains, locus YMR125W, strain sto1, active compounds read low", "value": "0.812 (active)"}, {"measurement": "normalized growth", "setting": "S. cerevisiae deletion strains, locus YMR205C, strain PFK2, active compounds read low", "value": "0.56 (active)"}, {"measurement": "normalized growth", "setting": "S. cerevisiae deletion strains, locus YMR223W, strain ubp8, active compounds read low", "value": "0.85 (active)"}, {"measurement": "normalized growth", "setting": "S. cerevisiae deletion strains, locus YMR231W, strain pep5, active compounds read low", "value": "0.863 (active)"}, {"measurement": "normalized growth", "setting": "S. cerevisiae deletion strains, locus YMR263W, strain SAP30, active compounds read low", "value": "0.803 (active)"}, {"measurement": "normalized growth", "setting": "S. cerevisiae deletion strains, locus YMR307W, strain GAS1, active compounds read low", "value": 0.65}, {"measurement": "normalized growth", "setting": "S. cerevisiae deletion strains, locus YNL067W, strain RPL9B, active compounds read low", "value": "0.803 (active)"}, {"measurement": "normalized growth", "setting": "S. cerevisiae deletion strains, locus YNL071W, strain lat1, active compounds read low", "value": "0.347 (active)"}, {"measurement": "normalized growth", "setting": "S. cerevisiae deletion strains, locus YNL128W, strain TEP1, active compounds read low", "value": "0.548 (active)"}, {"measurement": "normalized growth", "setting": "S. cerevisiae deletion strains, locus YNL209W, strain ssb2, active compounds read low", "value": "0.454 (active)"}, {"measurement": "normalized growth", "setting": "S. cerevisiae deletion strains, locus YNL233W, strain BNI4, active compounds read low", "value": "0.811 (active)"}, {"measurement": "normalized growth", "setting": "S. cerevisiae deletion strains, locus YNL248C, strain rpa49, active compounds read low", "value": "0.887 (active)"}, {"measurement": "normalized growth", "setting": "S. cerevisiae deletion strains, locus YNL250W, strain rad50, active compounds read low", "value": 0.934}, {"measurement": "normalized growth", "setting": "S. cerevisiae deletion strains, locus YNL271C, strain bni1, active compounds read low", "value": "0.894 (active)"}, {"measurement": "normalized growth", "setting": "S. cerevisiae deletion strains, locus YNL298W, strain CLA4, active compounds read low", "value": 0.957}, {"measurement": "normalized growth", "setting": "S. cerevisiae deletion strains, locus YNL307C, strain MCK1, active compounds read low", "value": "0.754 (active)"}, {"measurement": "normalized growth", "setting": "S. cerevisiae deletion strains, locus YNL322C, strain KRE1 (second series), active compounds read low", "value": 0.978}, {"measurement": "normalized growth", "setting": "S. cerevisiae deletion strains, locus YNL322C, strain KRE1, active compounds read low", "value": "0.772 (active)"}, {"measurement": "normalized growth", "setting": "S. cerevisiae deletion strains, locus YNR049C, strain mso1, active compounds read low", "value": "0.878 (active)"}, {"measurement": "normalized growth", "setting": "S. cerevisiae deletion strains, locus YNR052C, strain pop2, active compounds read low", "value": "0.888 (active)"}, {"measurement": "normalized growth", "setting": "S. cerevisiae deletion strains, locus YOL006C, strain TOP1, active compounds read low", "value": "0.317 (active)"}, {"measurement": "normalized growth", "setting": "S. cerevisiae deletion strains, locus YOL012C, strain htz1", "value": 0.412}, {"measurement": "normalized growth", "setting": "S. cerevisiae deletion strains, locus YOL147C, strain pex11, active compounds read low", "value": "0.91 (active)"}, {"measurement": "normalized growth", "setting": "S. cerevisiae deletion strains, locus YOR001W, strain rrp6, active compounds read low", "value": 0.918}, {"measurement": "normalized growth", "setting": "S. cerevisiae deletion strains, locus YOR061W, strain CKA2, active compounds read low", "value": "0.744 (active)"}, {"measurement": "normalized growth", "setting": "S. cerevisiae deletion strains, locus YOR069W, strain VPS5, active compounds read low", "value": "0.836 (active)"}, {"measurement": "normalized growth", "setting": "S. cerevisiae deletion strains, locus YOR070C, strain gyp1, active compounds read low", "value": "0.678 (active)"}, {"measurement": "normalized growth", "setting": "S. cerevisiae deletion strains, locus YOR080W, strain dia2, active compounds read low", "value": "0.757 (active)"}, {"measurement": "normalized growth", "setting": "S. cerevisiae deletion strains, locus YOR083W, strain WHI5, active compounds read low", "value": "0.757 (active)"}, {"measurement": "normalized growth", "setting": "S. cerevisiae deletion strains, locus YOR106W, strain vam3, active compounds read low", "value": "0.574 (active)"}, {"measurement": "normalized growth", "setting": "S. cerevisiae deletion strains, locus YOR136W, strain idh2, active compounds read low", "value": 0.961}, {"measurement": "normalized growth", "setting": "S. cerevisiae deletion strains, locus YOR144C, strain elg1, active compounds read low", "value": "0.908 (active)"}, {"measurement": "normalized growth", "setting": "S. cerevisiae deletion strains, locus YOR184W, strain ser1, active compounds read low", "value": "0.645 (active)"}, {"measurement": "normalized growth", "setting": "S. cerevisiae deletion strains, locus YOR265W, strain rbl2, active compounds read low", "value": "0.747 (active)"}, {"measurement": "normalized growth", "setting": "S. cerevisiae deletion strains, locus YOR270C, strain vph1, active compounds read low", "value": "0.472 (active)"}, {"measurement": "normalized growth", "setting": "S. cerevisiae deletion strains, locus YOR290C, strain snf2, active compounds read low", "value": "0.515 (active)"}, {"measurement": "normalized growth", "setting": "S. cerevisiae deletion strains, locus YOR316C, strain cot1, active compounds read low", "value": 0.962}, {"measurement": "normalized growth", "setting": "S. cerevisiae deletion strains, locus YPL051W, strain arl3, active compounds read low", "value": "0.448 (active)"}, {"measurement": "normalized growth", "setting": "S. cerevisiae deletion strains, locus YPL078C, strain atp4, active compounds read low", "value": "0.65 (active)"}, {"measurement": "normalized growth", "setting": "S. cerevisiae deletion strains, locus YPL106C, strain sse1, active compounds read low", "value": 0.854}, {"measurement": "normalized growth", "setting": "S. cerevisiae deletion strains, locus YPL240C, strain hsp82, active compounds read low", "value": "0.81 (active)"}, {"measurement": "normalized growth", "setting": "S. cerevisiae deletion strains, locus YPL241C, strain CIN2, active compounds read low", "value": "0.898 (active)"}, {"measurement": "normalized growth", "setting": "S. cerevisiae deletion strains, locus YPR119W, strain clb2, active compounds read low", "value": 0.957}, {"measurement": "normalized growth", "setting": "S. cerevisiae deletion strains, locus YPR141C, strain kar3, active compounds read low", "value": 0.943}, {"measurement": "normalized growth", "setting": "S. cerevisiae deletion strains, locus YPR163C, strain tif3, active compounds read low", "value": "0.888 (active)"}, {"measurement": "normalized growth", "setting": "S. cerevisiae deletion strains, locus YPR167C, strain met16, active compounds read low", "value": "0.917 (active)"}, {"measurement": "normalized growth", "setting": "S. cerevisiae deletion strains, strain wtn01, active compounds read low", "value": "0.894 (active)"}, {"measurement": "normalized growth", "setting": "S. cerevisiae strains, strain wild type, active compounds read low", "value": "0.572 (active)"}]}
